# Measured values published in publication PMC7862700, “An all-to-all approach to the identification of sequence-specific readers for epigenetic DNA modifications on cytosine”.
# What was measured:
# Assay in all cases: DAPPL (digital affinity profiling via proximity ligation, sequencing); 10 mM Tris-HCl pH 7.5, 50 mM NaCl, 1 mM DTT, 4% glycerol, room temperature, 30 min; GST-TFs on glutathione beads, 16-mer random dsDNA library, 0.1% formaldehyde crosslink after washing; high values mean tight binding
# Details in all cases: protein: recombinant; tags: N-terminal GST; dsDNA, one strand shown
# ELF1 = ELF1 (Homo sapiens, UniProt P32519 1-619)
# Procedure, shortened: (§1)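 Human transcription factors were made in yeast as GST fusions, captured on glutathione beads and barcoded with DNA. With a tag-only sample included, the pool was incubated with 200 nmole of a random double-stranded 16-mer DNA library in Tris/NaCl/DTT/glycerol buffer at room temperature for 30 min, then crosslinked with 0.1% formaldehyde after washing, ligated by proximity, amplified and sequenced. For binding signal, each hexamer's read frequency for a factor is divided by its frequency for the tag-only sample.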
# SPIB = SPIB (Homo sapiens, UniProt Q01892 1-262)
# Procedure, shortened: as §1
# ELF4 = ELF4 (Homo sapiens, UniProt Q99607 1-663)
# Procedure, shortened: as §1
# ETV2 = molecular target: T1, ETV2 (Homo sapiens, UniProt O00321 1-342)
# T1 sequence: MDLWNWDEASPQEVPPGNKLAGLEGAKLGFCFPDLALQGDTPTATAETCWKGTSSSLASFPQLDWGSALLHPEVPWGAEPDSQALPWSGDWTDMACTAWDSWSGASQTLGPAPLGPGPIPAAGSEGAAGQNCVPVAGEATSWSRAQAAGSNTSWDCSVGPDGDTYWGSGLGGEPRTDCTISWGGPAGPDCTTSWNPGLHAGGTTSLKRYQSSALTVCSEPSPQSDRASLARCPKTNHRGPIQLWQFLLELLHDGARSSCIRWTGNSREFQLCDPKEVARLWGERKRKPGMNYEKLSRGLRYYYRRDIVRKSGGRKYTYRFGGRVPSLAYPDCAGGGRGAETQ
# Procedure, shortened: as §1
# ELK1 = molecular target: T2, ELK1 (Homo sapiens, UniProt P19419 1-428)
# T2 sequence: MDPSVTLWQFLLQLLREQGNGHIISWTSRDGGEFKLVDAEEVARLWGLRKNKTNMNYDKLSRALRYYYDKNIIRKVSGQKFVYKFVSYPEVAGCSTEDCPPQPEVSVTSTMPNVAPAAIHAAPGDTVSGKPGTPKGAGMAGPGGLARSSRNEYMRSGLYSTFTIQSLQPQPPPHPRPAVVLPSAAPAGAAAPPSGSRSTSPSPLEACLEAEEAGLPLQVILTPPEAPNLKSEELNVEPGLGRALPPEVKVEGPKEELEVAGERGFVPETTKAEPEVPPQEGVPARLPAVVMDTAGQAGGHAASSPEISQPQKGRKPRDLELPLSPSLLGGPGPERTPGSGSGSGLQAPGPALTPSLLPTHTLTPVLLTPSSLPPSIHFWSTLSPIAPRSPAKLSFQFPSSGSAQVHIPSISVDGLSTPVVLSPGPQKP
# Procedure, shortened: as §1
# GABPA = molecular target: T3, GABPA (Homo sapiens, UniProt Q06546 1-454)
# T3 sequence: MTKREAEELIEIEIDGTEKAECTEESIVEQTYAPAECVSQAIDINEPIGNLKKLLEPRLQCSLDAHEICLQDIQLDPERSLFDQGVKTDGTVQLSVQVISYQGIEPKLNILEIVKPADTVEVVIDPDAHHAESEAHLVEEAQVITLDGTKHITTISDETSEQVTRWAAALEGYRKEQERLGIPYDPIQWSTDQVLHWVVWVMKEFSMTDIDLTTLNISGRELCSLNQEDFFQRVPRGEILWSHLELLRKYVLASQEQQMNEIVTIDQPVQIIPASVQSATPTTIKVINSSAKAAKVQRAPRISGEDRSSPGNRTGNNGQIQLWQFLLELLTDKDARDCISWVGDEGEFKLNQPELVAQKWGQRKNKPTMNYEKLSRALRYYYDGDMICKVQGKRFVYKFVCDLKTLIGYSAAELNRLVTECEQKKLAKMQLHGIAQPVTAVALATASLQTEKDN
# Procedure, shortened: as §1
# EHF = molecular target: T4, EHF (Homo sapiens, UniProt Q9NZC4 1-300)
# T4 sequence: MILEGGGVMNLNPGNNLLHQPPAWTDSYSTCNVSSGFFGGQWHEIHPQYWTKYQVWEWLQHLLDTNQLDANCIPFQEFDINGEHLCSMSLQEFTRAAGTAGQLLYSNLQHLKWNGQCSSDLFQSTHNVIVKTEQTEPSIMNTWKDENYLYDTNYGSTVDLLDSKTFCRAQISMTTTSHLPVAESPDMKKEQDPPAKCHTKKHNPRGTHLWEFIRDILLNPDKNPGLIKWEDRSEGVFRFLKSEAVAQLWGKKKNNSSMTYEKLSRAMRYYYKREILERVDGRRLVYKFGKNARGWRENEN
# Procedure, shortened: as §1
# SPI1 = SPI1 (Homo sapiens, UniProt P17947 1-270)
# Procedure, shortened: as §1
# ELK4 = molecular target: T5, ELK4 (Homo sapiens, UniProt P28324-2 1-405)
# T5 sequence: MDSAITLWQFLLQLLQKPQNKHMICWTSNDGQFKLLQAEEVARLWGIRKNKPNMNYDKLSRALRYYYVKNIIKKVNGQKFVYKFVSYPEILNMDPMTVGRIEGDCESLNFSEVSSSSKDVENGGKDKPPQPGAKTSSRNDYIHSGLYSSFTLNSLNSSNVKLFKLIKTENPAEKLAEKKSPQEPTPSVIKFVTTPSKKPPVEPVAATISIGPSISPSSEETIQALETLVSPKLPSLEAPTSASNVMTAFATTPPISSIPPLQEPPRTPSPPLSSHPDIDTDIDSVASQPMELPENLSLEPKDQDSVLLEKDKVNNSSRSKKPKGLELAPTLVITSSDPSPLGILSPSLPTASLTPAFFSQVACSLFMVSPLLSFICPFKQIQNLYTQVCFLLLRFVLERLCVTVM
# Procedure, shortened: as §1
# ELF3 = molecular target: T6, ELF3 (Homo sapiens, UniProt P78545 1-371)
# T6 sequence: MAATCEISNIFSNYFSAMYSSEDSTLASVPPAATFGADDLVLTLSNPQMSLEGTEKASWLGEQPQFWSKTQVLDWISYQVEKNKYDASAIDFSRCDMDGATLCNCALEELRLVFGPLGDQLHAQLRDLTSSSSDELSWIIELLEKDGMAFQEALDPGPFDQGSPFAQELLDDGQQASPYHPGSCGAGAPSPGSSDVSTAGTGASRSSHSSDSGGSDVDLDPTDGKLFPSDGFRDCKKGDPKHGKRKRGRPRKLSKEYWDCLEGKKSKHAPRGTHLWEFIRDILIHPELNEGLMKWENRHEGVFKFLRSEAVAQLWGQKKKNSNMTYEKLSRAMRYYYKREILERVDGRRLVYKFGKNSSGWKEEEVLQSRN
# Procedure, shortened: as §1
# CRX = CRX (Homo sapiens, UniProt O43186 1-299)
# Procedure, shortened: as §1
# ETV1 = ETV1 (Homo sapiens, UniProt P50549 1-477)
# Procedure, shortened: as §1
# ETS2 = molecular target: T7, ETS2 (Homo sapiens, UniProt P15036 1-469)
# T7 sequence: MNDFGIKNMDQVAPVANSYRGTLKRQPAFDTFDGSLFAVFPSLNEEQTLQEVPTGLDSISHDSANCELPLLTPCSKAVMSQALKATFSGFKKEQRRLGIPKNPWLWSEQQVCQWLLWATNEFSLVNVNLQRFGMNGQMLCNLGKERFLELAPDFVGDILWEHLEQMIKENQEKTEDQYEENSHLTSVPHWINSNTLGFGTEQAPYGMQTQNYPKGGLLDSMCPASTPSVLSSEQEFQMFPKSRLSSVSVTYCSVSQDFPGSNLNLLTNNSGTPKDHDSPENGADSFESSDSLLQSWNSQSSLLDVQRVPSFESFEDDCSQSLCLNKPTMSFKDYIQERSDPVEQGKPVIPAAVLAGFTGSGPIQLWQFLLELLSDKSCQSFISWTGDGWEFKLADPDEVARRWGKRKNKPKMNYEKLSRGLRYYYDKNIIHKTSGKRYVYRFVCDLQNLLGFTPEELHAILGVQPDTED
# Procedure, shortened: as §1
# ETV7 = molecular target: T8, ETV7 (Homo sapiens, UniProt Q9Y603 1-341)
# T8 sequence: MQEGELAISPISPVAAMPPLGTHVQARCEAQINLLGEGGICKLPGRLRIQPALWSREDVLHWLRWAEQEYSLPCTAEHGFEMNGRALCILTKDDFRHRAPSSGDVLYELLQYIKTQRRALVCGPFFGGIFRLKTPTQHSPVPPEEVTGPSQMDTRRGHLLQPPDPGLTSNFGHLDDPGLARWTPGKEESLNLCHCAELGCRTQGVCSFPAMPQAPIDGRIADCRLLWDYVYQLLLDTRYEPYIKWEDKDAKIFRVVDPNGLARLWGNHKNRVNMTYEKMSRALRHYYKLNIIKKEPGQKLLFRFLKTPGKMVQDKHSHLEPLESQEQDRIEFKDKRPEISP
# Procedure, shortened: as §1
# ELF5 = molecular target: T9, ELF5 (Homo sapiens, UniProt Q9UKW6-2 1-255)
# T9 sequence: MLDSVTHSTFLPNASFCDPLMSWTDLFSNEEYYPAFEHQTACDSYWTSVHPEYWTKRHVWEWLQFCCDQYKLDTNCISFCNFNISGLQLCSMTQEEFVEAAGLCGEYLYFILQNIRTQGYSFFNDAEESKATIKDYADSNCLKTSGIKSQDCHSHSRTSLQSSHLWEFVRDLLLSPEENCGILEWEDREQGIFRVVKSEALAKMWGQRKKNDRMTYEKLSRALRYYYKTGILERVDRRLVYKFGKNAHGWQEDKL
# Procedure, shortened: as §1
# ETV6 = ETV6 (Homo sapiens, UniProt P41212 1-452)
# Procedure, shortened: as §1
# Chain of ELF1 (P32519 whole entry, the tested form may be a part): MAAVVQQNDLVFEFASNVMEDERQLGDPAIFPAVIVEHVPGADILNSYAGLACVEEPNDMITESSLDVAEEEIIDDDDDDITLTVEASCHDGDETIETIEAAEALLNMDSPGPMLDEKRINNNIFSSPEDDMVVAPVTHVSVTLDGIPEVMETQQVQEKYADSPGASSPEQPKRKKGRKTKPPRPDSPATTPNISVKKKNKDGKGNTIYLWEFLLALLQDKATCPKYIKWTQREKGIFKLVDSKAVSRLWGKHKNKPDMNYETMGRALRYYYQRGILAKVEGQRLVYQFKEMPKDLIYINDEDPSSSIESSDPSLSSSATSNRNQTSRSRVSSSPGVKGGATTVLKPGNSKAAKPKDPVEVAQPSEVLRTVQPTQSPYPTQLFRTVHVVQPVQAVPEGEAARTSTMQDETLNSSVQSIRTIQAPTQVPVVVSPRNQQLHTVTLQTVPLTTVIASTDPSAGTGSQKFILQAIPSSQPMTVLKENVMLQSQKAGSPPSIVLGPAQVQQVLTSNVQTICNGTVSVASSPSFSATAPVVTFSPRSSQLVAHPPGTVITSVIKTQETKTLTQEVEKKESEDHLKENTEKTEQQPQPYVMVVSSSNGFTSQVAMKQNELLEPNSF
# Chain of ELF4 (Q99607 whole entry): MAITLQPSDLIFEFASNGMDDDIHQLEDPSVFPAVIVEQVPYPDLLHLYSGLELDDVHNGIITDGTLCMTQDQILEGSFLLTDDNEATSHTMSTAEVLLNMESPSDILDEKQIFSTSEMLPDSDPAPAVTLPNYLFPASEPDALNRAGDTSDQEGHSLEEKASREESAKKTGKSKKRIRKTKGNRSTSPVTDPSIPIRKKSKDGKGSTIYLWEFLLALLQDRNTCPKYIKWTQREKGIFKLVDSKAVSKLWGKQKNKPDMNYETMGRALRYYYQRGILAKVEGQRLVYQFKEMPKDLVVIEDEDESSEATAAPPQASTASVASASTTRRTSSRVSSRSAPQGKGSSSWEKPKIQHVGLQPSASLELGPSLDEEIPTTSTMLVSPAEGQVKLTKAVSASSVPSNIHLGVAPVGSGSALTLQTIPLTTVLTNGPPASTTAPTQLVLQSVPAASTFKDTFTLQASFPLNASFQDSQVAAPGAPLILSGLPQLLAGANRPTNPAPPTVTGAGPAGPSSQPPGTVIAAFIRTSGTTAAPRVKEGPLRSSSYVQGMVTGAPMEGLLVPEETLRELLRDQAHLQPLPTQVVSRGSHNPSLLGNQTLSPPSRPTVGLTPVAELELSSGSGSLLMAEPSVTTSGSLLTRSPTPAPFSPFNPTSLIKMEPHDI
# Chain of CRX (O43186 whole entry): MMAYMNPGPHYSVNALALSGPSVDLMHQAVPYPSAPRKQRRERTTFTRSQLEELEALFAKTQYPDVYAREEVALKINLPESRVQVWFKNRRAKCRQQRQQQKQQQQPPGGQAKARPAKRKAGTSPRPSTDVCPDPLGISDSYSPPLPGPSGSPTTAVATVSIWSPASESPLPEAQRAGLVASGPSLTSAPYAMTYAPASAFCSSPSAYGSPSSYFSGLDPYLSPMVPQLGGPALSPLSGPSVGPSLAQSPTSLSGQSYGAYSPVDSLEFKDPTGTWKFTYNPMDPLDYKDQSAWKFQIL
# Chain of SPIB (Q01892 whole entry): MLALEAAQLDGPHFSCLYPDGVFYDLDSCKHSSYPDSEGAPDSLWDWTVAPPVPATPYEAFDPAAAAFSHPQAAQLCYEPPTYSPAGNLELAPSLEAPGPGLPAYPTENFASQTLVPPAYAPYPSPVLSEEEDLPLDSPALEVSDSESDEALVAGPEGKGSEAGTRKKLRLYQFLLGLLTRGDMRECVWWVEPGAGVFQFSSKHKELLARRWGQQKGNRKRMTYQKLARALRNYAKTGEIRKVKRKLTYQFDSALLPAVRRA
# Chain of ETV6 (P41212 whole entry): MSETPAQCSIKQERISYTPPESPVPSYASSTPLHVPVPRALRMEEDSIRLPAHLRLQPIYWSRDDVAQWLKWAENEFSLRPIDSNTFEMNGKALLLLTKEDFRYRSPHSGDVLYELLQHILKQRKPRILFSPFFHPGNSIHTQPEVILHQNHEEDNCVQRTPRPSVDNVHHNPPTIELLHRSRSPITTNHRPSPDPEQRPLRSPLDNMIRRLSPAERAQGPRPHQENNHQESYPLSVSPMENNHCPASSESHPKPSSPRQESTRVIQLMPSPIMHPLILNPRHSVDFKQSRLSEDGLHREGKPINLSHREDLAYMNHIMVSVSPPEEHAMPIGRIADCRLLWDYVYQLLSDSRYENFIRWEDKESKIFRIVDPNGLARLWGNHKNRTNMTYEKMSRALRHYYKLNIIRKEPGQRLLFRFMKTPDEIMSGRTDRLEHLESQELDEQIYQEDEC
# Chain of ETV1 (P50549 whole entry): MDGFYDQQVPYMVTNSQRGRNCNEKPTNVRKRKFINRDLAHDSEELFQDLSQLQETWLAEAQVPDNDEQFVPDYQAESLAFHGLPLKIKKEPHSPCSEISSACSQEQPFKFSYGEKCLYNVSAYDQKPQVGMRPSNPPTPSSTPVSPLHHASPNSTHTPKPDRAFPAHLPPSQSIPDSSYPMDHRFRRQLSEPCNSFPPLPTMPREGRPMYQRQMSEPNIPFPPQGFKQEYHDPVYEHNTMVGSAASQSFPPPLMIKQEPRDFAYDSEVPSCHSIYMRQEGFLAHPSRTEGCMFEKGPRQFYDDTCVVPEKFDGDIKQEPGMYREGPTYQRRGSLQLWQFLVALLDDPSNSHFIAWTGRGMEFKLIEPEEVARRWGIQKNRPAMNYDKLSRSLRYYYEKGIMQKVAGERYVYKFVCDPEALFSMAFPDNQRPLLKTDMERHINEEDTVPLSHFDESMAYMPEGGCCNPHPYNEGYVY
Sequence,binding signal (ELF1),binding signal (SPIB),binding signal (ELF4),binding signal (ETV2),binding signal (ELK1),binding signal (GABPA),binding signal (EHF),binding signal (SPI1),binding signal (ELK4),binding signal (ELF3),binding signal (CRX),binding signal (ETV1),binding signal (ETS2),binding signal (ETV7),binding signal (ELF5),binding signal (ETV6)
GCAGCA,"1.03 fold enrichment (6-mer frequency, TF over GST control)","1.02 fold enrichment (6-mer frequency, TF over GST control)","1.01 fold enrichment (6-mer frequency, TF over GST control)","1.01 fold enrichment (6-mer frequency, TF over GST control)",–,–,–,–,–,–,–,–,–,–,–,–
CAAAAG,"1.01 fold enrichment (6-mer frequency, TF over GST control)",–,–,"1.05 fold enrichment (6-mer frequency, TF over GST control)","1.02 fold enrichment (6-mer frequency, TF over GST control)","1.04 fold enrichment (6-mer frequency, TF over GST control)","1 fold enrichment (6-mer frequency, TF over GST control)","1.08 fold enrichment (6-mer frequency, TF over GST control)","1.05 fold enrichment (6-mer frequency, TF over GST control)","1.06 fold enrichment (6-mer frequency, TF over GST control)","1.02 fold enrichment (6-mer frequency, TF over GST control)","1 fold enrichment (6-mer frequency, TF over GST control)","1.04 fold enrichment (6-mer frequency, TF over GST control)","1 fold enrichment (6-mer frequency, TF over GST control)","1 fold enrichment (6-mer frequency, TF over GST control)","1.01 fold enrichment (6-mer frequency, TF over GST control)"
